Test results published in PubChem BioAssay AID1851 (National Center for Advancing Translational Sciences (NCATS), 2009).
Out of some 16,000 compounds screened, about 5,800 (36%) were called active. Roughly 23% stayed inconclusive and do not appear here. The call rests on the fitted dose curve; in most records, active means well fitted curve in the direction sought with a large enough effect; inconclusive means small, poorly fitted or top-dose-only effect, or effect the other way; inactive means no such curve, though single readings can be large or run the other way. The list shows a part of the results.

Biological target: Cytochrome P450 2C19 (Homo sapiens) (UniProt P33261)
Experiment: Cytochrome panel assay with activity outcomes
Details: recombinant CYP, pro-luciferin dealkylation, luminescence, p450-cyp2c19; series mostly up to 57.1 µM; activity, negative = inhibition: at the top concentration
On the % scale 0 is the no-effect control and ±100 the full control effect.

Sequence of Cytochrome P450 2C19 (Homo sapiens) (P33261 whole entry, looked up): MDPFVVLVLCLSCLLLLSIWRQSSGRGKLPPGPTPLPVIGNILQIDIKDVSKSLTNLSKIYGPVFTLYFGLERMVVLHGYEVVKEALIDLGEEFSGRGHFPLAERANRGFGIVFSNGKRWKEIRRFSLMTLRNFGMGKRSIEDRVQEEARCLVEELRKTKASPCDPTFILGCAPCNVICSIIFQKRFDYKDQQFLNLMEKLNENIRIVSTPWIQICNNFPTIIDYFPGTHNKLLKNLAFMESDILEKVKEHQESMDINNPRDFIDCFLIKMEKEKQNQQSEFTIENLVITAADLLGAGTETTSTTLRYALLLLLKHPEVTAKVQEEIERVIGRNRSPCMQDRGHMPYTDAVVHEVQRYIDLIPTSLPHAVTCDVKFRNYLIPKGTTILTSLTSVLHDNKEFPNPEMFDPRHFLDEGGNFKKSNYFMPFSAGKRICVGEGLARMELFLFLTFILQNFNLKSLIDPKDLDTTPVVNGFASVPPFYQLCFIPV

Compound	activity, negative = inhibition	AC50
COc1ccc(NC(=O)c2ccc3c(=O)n(Cc4ccco4)c(=S)[nH]c3c2)c(OC)c1		4.47 µM (active)
Cc1nnc(N(C)C(=O)c2ccccn2)s1	-2.67% (inactive)	
COc1ccc(NC(=O)c2ccc(-c3ccc(-c4noc(C)n4)cc3C)cc2)cc1OCCN(C)C	-37% (inactive)	
CCCC(=O)Nc1nc2n(n1)C(c1ccccc1)CC(=O)N2 (stereo not given)	-16.8% (inactive)	
Cc1nc2c(C#N)c(C)[nH]n2c(=O)c1Cc1ccccc1	-16.2% (inactive)	
COc1ccc(C(=O)CCN(C)C)c2ccccc12	-37.3% [at 11.4 µM] (inactive)	
CC1=Nc2ccccc2/C1=C\c1nc(-c2ccc(C(F)(F)F)cc2)oc1O		14.1 µM (active)
O=C(CSc1nnc2c(n1)[nH]c1ccc(F)cc12)OCc1ccccc1		0.398 µM (active)
CC(=O)N1CCC(=O)N(C(C)C)c2ccccc21		inactive
CN(C)C(=O)c1ccc(-c2ccc3ncnc(N4CCC(C(=O)O)CC4)c3c2)cc1	6.88% (inactive)	
CC(C)CN1CCCC2(CCN(C(=O)c3cc(C(F)(F)F)cc(C(F)(F)F)c3)CC2)C1	-8.77% (inactive)	
O=C(O)c1ccccc1C(=O)Nc1ccc(S(=O)(=O)Nc2nccs2)cc1	32.7% [at 25.6 µM] (inactive)	
COc1ccc(NC(=O)CCNS(=O)(=O)c2ccc3c(c2)CCC(=O)N3)cc1	-14.5% (inactive)	
O=C(O)[C@H](Cc1ccc(O)c([N+](=O)[O-])c1)N1C(=O)c2ccccc2C1=O	26.2% [at 11.4 µM] (inactive)	
c1ccc2c(CN3CCN(Cc4c[nH]c5ccccc45)CC3)c[nH]c2c1	1.09% [at 11.4 µM] (inactive)	
Cc1ccc(S(=O)(=O)NCCC(=O)NCc2ccccc2)cc1		20 µM (active)
COc1ccc(-n2c(=O)c(-c3ccccc3)nc3cnc(N4CCOCC4)nc32)cc1	-53.2% (inactive)	
CCSc1nc2ccccc2n1C(=O)/C=C\c1ccc(OC)c(OC)c1		7.94 µM (active)
O=C(N/C(=C/c1ccc(Br)cc1)c1nc2ccccc2[nH]1)c1ccco1		3.16 µM (active)
O=C(NC(N1CCCC1)C(Cl)(Cl)Cl)c1ccccc1 (stereo not given)		7.94 µM (active)
Cc1ccc(CS(=O)(=O)CCC(=O)NCCCOC(C)C)cc1	-10.4% (inactive)	
CCOC(=O)c1cnc(-n2nc(C)cc2C)nc1NCCO	-10.6% (inactive)	
O=C(c1ccco1)N1CCN(c2cc(=O)n(C3CCCCC3)c(=O)[nH]2)CC1	-38.6% (inactive)	
COC(=O)[C@H](C)[C@H]1C[C@]1(C)[C@H](NC(=O)OCc1ccccc1)c1ccccc1		0.251 µM (active)

Compound	activity, negative = inhibition	AC50
COc1cccc(Nc2ncc3nc(-c4ccc(F)cc4)c(=O)n(C)c3n2)c1	10% (inactive)	
CN(CCc1ccc(Cl)c(Cl)c1)CCN1CCCCCC1	-43.2% (inactive)	
COc1ccccc1N1CCN(C[C@@H](C(=O)NC(C)(C)C)c2ccccc2)CC1		inactive
COC(=O)c1cc(NC(=O)CC2NC3CCCCC3NC2=O)cc(C(=O)OC)c1 (stereo not given)	-17.7% (inactive)	
C/C(=N\NC(=O)c1ccc(Br)cc1)c1ccccc1		2.82 µM (active)
O=C(c1cccc(F)c1)N1CCC2(CC1)CN(c1ccc(-c3ccccc3)cc1)C2	-6.52% (inactive)	
C[C@@H](O)[C@H]1C(=O)N2C(C(=O)O)=C(S[C@@H]3CN[C@H](C(=O)N(C)C)C3)[C@H](C)[C@H]12	-28.3% [at 25.6 µM] (inactive)	
Cc1ccc(C(=O)C(OC(=O)CNS(=O)(=O)c2ccccc2)c2ccccc2)cc1 (stereo not given)		10 µM (active)
COCCn1c(=O)c(-c2cn(C)c3ccccc23)nc2cnc(Oc3cccc(Cl)c3)nc21	-13.6% (inactive)	
Cc1ccccc1-c1nc(NC2CCNCC2)c2ccccc2n1	-11.2% (inactive)	
CC(C)(C)c1cc(C(=O)O)c(CN2CCCCC2)o1	-27.2% (inactive)	
COc1ccccc1-c1ccc2ncnc(Nc3ccccc3)c2c1		5.01 µM (active)
O[C@H](CCCN1CCN(c2ncc(F)cn2)CC1)c1ccc(F)cc1	-16.9% (inactive)	
CC(C)COP(=O)(c1ccc(N(C)C)cc1)C(O)c1ccccc1F (stereo not given)		5.62 µM (active)
NC(=O)c1ccc([N+](=O)[O-])cc1SCc1ccccc1		10 µM (active)
CCCc1cc(=O)oc2cc(OCc3cc(OC)c(OC)c(OC)c3)c(Cl)cc12	4.84% (inactive)	
Clc1ccc(CSc2nnc(-c3cccnc3)o2)cc1		3.55 µM (active)
O=C(c1cccc(F)c1)N1CCC2(CCCN(Cc3nccs3)C2)CC1	1.9% (inactive)	
Oc1cc(O)cc(/C=C\c2ccc(O)c(O)c2)c1	-27.7% (inactive)	
O=C(O)c1cscc1Cc1cccs1	-1.48% [at 11.4 µM] (inactive)	
CN(C)c1ncc2ncc(=O)n(C3CC3)c2n1		inactive
O=C(c1ccc2c(c1)N(Cc1ccc(F)cc1)C(=O)CS2)N1CCOCC1		7.08 µM (active)
CC(=O)OC[C@H]1O[C@@H](O/N=C\[C@@H](C)[C@H](OCc2ccccc2)C(C)C)[C@H](OC(C)=O)[C@@H](OC(C)=O)[C@H]1OC(C)=O	12.9% [at 11.4 µM] (inactive)	
COc1cc(OC)c2nc(C)c3c(c2c1)N(c1ccc(O)cc1)CC3		14.1 µM (active)

Compound	activity, negative = inhibition	AC50
Cc1ccc(C(=O)O/N=C\c2ccc(N3CCCCC3)c([N+](=O)[O-])c2)cc1		1.58 µM (active)
COc1ccc(CCN2C(=O)C(O)=C(C(=O)c3ccco3)C2c2cccs2)cc1OC (stereo not given)	-19.4% (inactive)	
CC(C)C(=O)Nc1ccc(C(=O)NNC(=O)C(c2ccccc2)c2ccccc2)cc1	-14.8% (inactive)	
O=C1[C@@H]2[C@H]3[C@H](O)[C@H](O)C/C(=N/OCc4ccccc4)[C@@H]3CC[C@H]2C(=O)N1c1ccc(F)cc1F	-20.4% [at 11.4 µM] (inactive)	
CCn1c2ccccc2c2cc(N=C3SC(CC(=O)Nc4ccccc4OC)C(=O)N3C)ccc21 (stereo not given)		1.41 µM (active)
O=C1NCCN1Cc1ccccc1F		20 µM (active)
Cc1noc(C)c1C(=O)N1CCC[C@@]2(CCN(C(=O)Nc3cccc(F)c3)C2)C1	5.9% (inactive)	
COCCNc1nc(-c2ccc(N(C)C)cc2)nc2ccccc12		15.8 µM (active)
CCc1c(C)nc2ccc(Br)cc2c1Cl		3.55 µM (active)
CCn1c2ccccc2c2cc(N=C3SC(CC(=O)Nc4ccccc4)C(=O)N3C)ccc21 (stereo not given)		2 µM (active)
COc1ccc(C(=O)NCS(=O)(=O)c2ccc(C)cc2)cc1		6.31 µM (active)
CC(C)C(=O)Nc1cc2c(cc1C(=O)c1ccccc1)OCCO2	-89.4% (inactive)	
COc1ccc(-n2c(=O)c(-c3cn(C)c4ccccc34)nc3cncnc32)cc1		15.8 µM (active)
CC(C)C(=O)N[C@H]1CCCN1C(=O)/C=C\c1ccccc1	-19.8% [at 11.4 µM] (inactive)	
O=C(OCc1nnc(-c2ccccc2)o1)c1ccc2c(c1)OCCO2		8.91 µM (active)
Cc1cccc(NC(=O)NNC(=O)c2cc(-c3ccccc3Cl)nc3ccccc23)c1		3.16 µM (active)
COc1cc2c(CCNC(C)=O)c[nH]c2cc1O	-15.4% (inactive)	
O=C(CN1C(=O)C2C3C=CC(C3)C2C1=O)Nc1ccc(C(=O)O)cc1 (stereo not given)	7.63% (inactive)	
CC(C)(C)C(=O)NC(=C(Cl)Cl)P(=O)(O)O	-39.2% (inactive)	
CNc1ccc(Br)cc(C(=O)/C=C/c2ccc3c(c2)OCO3)c1=O		1.78 µM (active)
Cc1ccc(NC(=O)Nc2nc(-c3ccc(C)s3)cs2)cc1		6.31 µM (active)
O=S(=O)(Nc1nc(-c2sccc2Cl)cs1)c1cc(Cl)ccc1Cl		0.2 µM (active)
